The campaign covered roughly 1,600 compounds. About 430 (27%) were called active. Cut-off read from the data, not from the text of the source: active = inhibition above about 29%; inactive = the rest. Only a sample is shown.

Sequence of Melanocortin receptor 4 (Homo sapiens) (P32245 whole entry, looked up): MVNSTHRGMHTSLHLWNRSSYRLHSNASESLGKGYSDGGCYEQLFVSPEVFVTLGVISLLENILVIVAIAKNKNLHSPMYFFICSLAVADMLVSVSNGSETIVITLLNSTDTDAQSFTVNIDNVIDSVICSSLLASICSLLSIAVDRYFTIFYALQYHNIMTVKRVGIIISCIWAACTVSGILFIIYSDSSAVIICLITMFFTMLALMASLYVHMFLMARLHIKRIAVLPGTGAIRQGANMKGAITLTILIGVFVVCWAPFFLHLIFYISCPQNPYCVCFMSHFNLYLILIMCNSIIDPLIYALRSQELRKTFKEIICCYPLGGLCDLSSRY

The experiment has as its target Melanocortin receptor 4 (Homo sapiens) (UniProt P32245). The experiment in a line: MC4R cAMP antagonists, retest, confirmation, cell-based, TR-FRET (AID 602195).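 Note: 0% = agonist stimulated wells alone and 100% = agonist stimulated wells plus saturating reference antagonist.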 To be noted: MC4R-expressing cells, MTII-stimulated cAMP, at 6.5 µM, active compounds read high.
Turning to `O=C(COC(=O)[C@H](Cc1ccccc1)NC(=O)c1cccs1)Nc1cc(F)ccc1F`, the inhibition was 14.7% (inactive). As for `CCN(CC(=O)NCCCN1CCOCC1)S(=O)(=O)c1cc(Cl)ccc1Cl`, the inhibition is -1% (inactive). Then `O=C(Cn1nnc2ccccc2c1=O)Nc1cc(C(F)(F)F)ccc1N1CCOCC1`, with -7.03% (inactive). Under `COc1ccc(CCNC(=O)c2cnc(Cl)c(Cl)c2)cc1` stands 35.6% (active). In the case of `O=C(COC(=O)Cn1cnc2ccccc2c1=O)NCC12CC3CC(CC(C3)C1)C2`, the inhibition is 30.5% (active).

In the case of `COc1ccc(-c2n[nH]c(C)c2-c2ccccc2OC)c(O)c1`, the inhibition is 0.3% (inactive). Under `COc1ccc(-n2nc(C(=O)Nc3cc(OC)c(OC)c(OC)c3)c3ccccc3c2=O)c(OC)c1` stands 3.92% (inactive); under `CC(C)Oc1ccc(/C=C(\NC(=O)/C=C/c2ccco2)C(=O)NCCc2nc3ccccc3[nH]2)cc1`, -6.84% (inactive). Take `Cc1ccc(C)c(S(=O)(=O)N2CCN(CC(=O)Nc3ccc([N+](=O)[O-])cc3)CC2)c1`: the inhibition was -6.36% (inactive). Then `CC(C)(C)OC(=O)N1CCC(NC(=O)c2[nH]cnc2C(=O)N[C@@H](Cc2ccccc2)C(=O)OCc2ccccc2)CC1`, with 55.3% (active).

Turning to `Cc1ccc(S(=O)(=O)N(C)CC(=O)OCC(=O)N2CC(=O)Nc3ccccc32)cc1`, the inhibition was 16.8% (inactive). Under `Cc1c(Cl)cccc1NC(=O)[C@@]1(CC(=O)O)CC(/C=C/c2ccccc2)=NO1` stands -4.9% (inactive); under `CCOc1ccc(Nc2nc(Cl)nc(N3CCN(c4ccc(OC)cc4)CC3)n2)cc1`, 33.7% (active).

For `Cc1ccc(OCC(=O)Nc2ccc(NC(=O)c3cccs3)cc2)c(C)c1`, the inhibition is -16.5% (inactive).

Turning to `CSc1nnc(NC(=O)c2nc(S(=O)(=O)Cc3ccc(C)cc3)ncc2Cl)s1`, the inhibition is 48.5% (active). Regarding `CC(=O)N1CCN(S(=O)(=O)c2c(F)cc(F)c(Cl)c2F)CC1`, the inhibition is 45.1% (active). Then `O=S(=O)(NCc1ccco1)c1cnc(Cl)c(Cl)c1`, with 54.2% (active).

Regarding `CN(CC(=O)NCCc1ccccn1)S(=O)(=O)c1ccc(Cl)cc1`, the inhibition is -19.7% (inactive). Under `COc1ccc2sc(-c3ccc(S(C)(=O)=O)cc3)c(-c3ccc(C(N)=O)cc3)c2c1` stands 27.4% (inactive). In the case of `CCOC(=O)CSc1nc(N2CCOCC2)c2c(c1C#N)CC(C(C)C)OC2` (stereo not drawn), the inhibition is 8.67% (inactive). Under `CCOC(=O)c1c(-c2ccccc2)oc2cc(Br)c(O)c(C=O)c12` stands 68.6% (active); under `COCCCNC(=O)/C(C#N)=C/c1c(N2CCCCCC2)nc2ccccn2c1=O`, 11.9% (inactive). Then `CC(NS(=O)(=O)c1ccc(Br)cc1)C(=O)NCC1CCCO1` (stereo not drawn), with 0.92% (inactive).

The values are drawn from PubChem BioAssay AID602195 (The Scripps Research Institute Molecular Screening Center, 2012).
